Assay outcomes as filed in PubChem.
Rows were chosen to be rich in hits. Some 1.2% of all compounds tested hit in one or more screens of this group.
RGS16-Gao HTS – modulators of RGS16 binding to Galphao, primary screen, biochemical, human proteins, multiplexed bead flow cytometry. Regulator of G-protein signaling 16 (Homo sapiens) + Guanine nucleotide-binding protein …. bead-based flow cytometry RGS16-Galphao binding, fluorescence; actives lie on both sides. binding response (% of control), % at 10 µM. hit rate 0.38% among 220,000. AID 1441, 2008;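 note: Galphao activated by GDP with aluminum fluoride before binding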
GSH fluor – compound fluorescence on glutathione beads, profiling panel, artefact control, biophysical, 488/530 nm, flow cytometry. GSH beads flow cytometry, compound fluorescence 488/530 nm; active compounds read high. fluorescence (KMESF) at 10 µM. hit rate 0.25% among 190,000; in the data active = fluorescence above about 89;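 note: glutathione beads carrying GST-tagged Bcl family fusion proteins plus one bare bead set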
RGS8-Gao reg – RGS8-Galphao binding modulators, primary screen, biochemical, multiplexed bead flow cytometry. hit rate 0.34% among 220,000. response (percent of control binding), % at 10 µM. Guanine nucleotide-binding protein G(o) subunit alpha (Homo sapiens), P09471. actives lie on both sides; in the data active = response below about 60% or above about 140%; inactive = in between;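 note: Galphao activated as the GDP aluminium fluoride complex binding bead-coupled RGS8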
Avidin fluor – green autofluorescence of compounds with avidin beads – biophysical, 488/530 nm, flow cytometry, artefact control, profiling panel; compound fluorescence 488/530 nm; active compounds read high; fluorescence (KMESF) at 10 µM; hit rate 0.38% among 220,000; in the data active = fluorescence above about 47
RGS7-Gao – RGS7-Galphao binding modulators, primary screen, biochemical, multiplexed bead flow cytometry | Guanine nucleotide-binding protein G(o) subunit alpha (Homo sapiens), P09471 | actives lie on both sides | binding response (% of control), % at 10 µM | hit rate 0.35% among 220,000; in the data active = binding response below about 49% or above about 150%; inconclusive = no clear call, values can overlap the other calls; inactive = in between;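 note: fluorescent Galphao held in activated GDP-AlF4 state binding bead-coupled RGS7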
RGS4-Gao reg – modulators of RGS4 binding to Galphao, primary screen, biochemical, multiplexed bead flow cytometry; Guanine nucleotide-binding protein G(o) subunit alpha (Homo sapiens), P09471; actives lie on both sides; binding response (% of control), % at 10 µM; hit rate 0.33% among 220,000; AID 1415, 2008; in the data active = binding response below about 49% or above about 150%; inactive = in between;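 note: fluorescent Galphao activated with aluminum fluoride binding bead-coupled RGS4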
RGS4-Gao HTS – modulators of RGS–Galpha-o binding, primary screen, biochemical, multiplexed beads, flow cytometry, RGS4/7/8/16/19; shares compounds with RGS16-Gao HTS; multiplexed bead flow cytometry; RGS4–Galpha-o binding response, % at 10 µM; hit rate 99% among 1,600; AID 1504, 2009;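 note: fluorescently labeled Galpha-o bound to GDP with aluminium fluoride binding biotinylated RGS beads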
Biotin-avidin – disruption of biotin probe capture by avidin, counter-screen for RGS protein interaction modulators, biochemical, flow cytometry, bead-based; 1,700 tested, under 10 active; inhibition, % at 10 µM; shares compounds with RGS16-Gao HTS; streptavidin beads, fluorescein-biotin binding; AID 1783, 2009;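 active = inhibition above 50%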;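 note: median green fluorescence of gated singlet beads compared with DMSO control wells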
RGS8-Gao single – RGS8-Galphao binding modulators, confirmation, biochemical, multiplexed bead flow cytometry, single concentration; bead-based flow cytometry RGS8-Galphao binding, fluorescence; actives lie on both sides; binding response (% of control), % at 10 µM; shares compounds with RGS16-Gao HTS; hit rate 3% among 1,700; in the data active = binding response below about 72% or above about 130%; inactive = in between;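 note: Galphao activated as GDP AlF4 complex before binding bead RGS8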
RGS7-Gao confirm – RGS7-Galphao binding modulators, confirmation, biochemical, multiplexed bead flow cytometry, single concentration; hit rate 7.8% among 1,700; AID 1837, 2009; shares compounds with RGS16-Gao HTS; response (percent of control binding), % at 10 µM; bead-based flow cytometry RGS7-Galphao binding; actives lie on both sides; in the data active = response below about 75% or above about 130%; inactive = in between;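 note: fluorescent Galphao activated with GDP and aluminum fluoride binding bead-coupled RGS7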
RGS16-Gao conf – modulators of RGS16-Galphao protein binding, confirmation, biochemical, single concentration, multiplexed bead flow cytometry; shares compounds with RGS16-Gao HTS; bead-based flow cytometry; actives lie on both sides; response (% of control binding), % at 10 µM; hit rate 4% among 1,700; AID 1838, 2009; in the data active = response below about 74% or above about 130%; inactive = in between;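 note: Galphao activated as the GDP aluminium fluoride complex binding bead-coupled RGS16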
RGS4-Gao confirm – modulators of RGS4-Galphao protein binding, confirmation, biochemical, single concentration, multiplexed bead flow cytometry; actives lie on both sides; binding response (% of control), % at 10 µM; hit rate 4% among 1,700; shares compounds with RGS16-Gao HTS; in the data active = binding response below about 74% or above about 130%; inactive = in between
RGS19-Gao single – regulators of RGS19-Galphao binding, confirmation, biochemical, single point, multiplexed bead flow cytometry. hit rate 5% among 1,700. bead-based flow cytometry RGS19-Galphao binding; actives lie on both sides. response (percent of control binding), % at 10 µM. shares compounds with RGS16-Gao HTS. AID 1841, 2009; in the data active = response below about 50% or above about 160%; inactive = in between
Target sequence (P09471 whole entry, looked up): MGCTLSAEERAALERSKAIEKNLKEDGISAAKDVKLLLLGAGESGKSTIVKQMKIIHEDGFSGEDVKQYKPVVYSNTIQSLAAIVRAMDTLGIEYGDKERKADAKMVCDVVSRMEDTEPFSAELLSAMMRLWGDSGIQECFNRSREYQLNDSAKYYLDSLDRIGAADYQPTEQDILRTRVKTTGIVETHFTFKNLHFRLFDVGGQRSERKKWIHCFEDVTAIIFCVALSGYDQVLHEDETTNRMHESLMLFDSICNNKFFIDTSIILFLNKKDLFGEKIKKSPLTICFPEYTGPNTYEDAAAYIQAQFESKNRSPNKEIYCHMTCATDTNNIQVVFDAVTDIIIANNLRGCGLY
Target sequence (P49795 whole entry, looked up): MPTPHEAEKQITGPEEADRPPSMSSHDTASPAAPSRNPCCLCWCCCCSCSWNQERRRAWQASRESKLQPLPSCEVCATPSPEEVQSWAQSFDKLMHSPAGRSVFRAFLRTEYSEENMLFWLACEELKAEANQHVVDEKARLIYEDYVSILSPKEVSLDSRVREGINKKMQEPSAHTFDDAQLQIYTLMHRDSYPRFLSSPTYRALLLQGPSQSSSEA
A number is an active result; n = inactive; u = inconclusive; x = no result shown; [ ] = remark or other dose. Unless noted, the rule behind the calls is not given here.

SMILES	RGS16-Gao HTS	GSH fluor	RGS8-Gao reg	Avidin fluor	RGS7-Gao	RGS4-Gao reg	Biotin-avidin	RGS8-Gao single	RGS7-Gao confirm	RGS16-Gao conf	RGS4-Gao confirm	RGS19-Gao single	others
CC(=NCC1CCCO1)c1c(O)n(-c2ccccc2C)c(=O)[nH]c1=O (stereo not drawn)	n	x	n	n	u	n	x	x	x	x	x	x
O=C(NC12CC3CC(CC(C3)C1)C2)OC1CN2CCC1CC2 (stereo not drawn)	n	x	n	n	u	166.7[activator]	n	n	n	n	n	n
COc1cccc(C2(C#N)CCN(C)CC2)c1	n	n	n	n	n	n	x	x	x	x	x	x
Cc1cccc(C)c1OP(N)(=O)OCC(F)(F)F (stereo not drawn)	n	n	n	n	n	n	x	x	x	x	x	x
O=c1[nH]c(=O)n(Cc2ccco2)c(O)c1C=NCc1cccs1	n	n	n	n	n	n	x	x	x	x	x	x
O=c1[nH]c(=S)n(Cc2ccco2)c(O)c1C=NCc1cccs1	x	n	x	x	x	x	n	n	53.3	73.8	66.4	46.8
Cc1cccc(N2C(=O)NC(=O)/C(=C\c3cccn3-c3ccc(Cl)cc3)C2=O)c1	n	n	n	402	233.1[activator]	n	x	x	x	x	x	x	RGS4-Gao HTS=128.6
O=c1[nH]c(=S)n(-c2ccc(Cl)cc2)c(O)c1/C=N/N1CCOCC1	n	x	n	n	u	n	x	x	x	x	x	x
CCOC(=O)N1CCC(NC(=O)CCc2nc(C3=CCN(C)CC3)no2)CC1	n	n	n	166	189.7[activator]	n	x	x	x	x	x	x	RGS4-Gao HTS=124.9
CCc1cc(=O)[nH]c(SCCCF)n1	n	n	n	n	n	n	x	x	x	x	x	x
Nc1c([N+](=O)[O-])cc(F)c(N2CCNCC2)c1Br	n	n	51.9	n	39.3	44.0	n	n	n	n	n	n
Cc1ccc(-n2cc(CNC(C)Cc3cnccn3)c(-c3cccc(C)c3)n2)cc1 (stereo not drawn)	n	n	n	n	n	n	x	x	x	x	x	x
O=P(Nc1ccccc1)(Nc1ccccc1)Oc1ccccc1	10.5	n	n	n	n	n	n	n	n	n	n	n	RGS4-Gao HTS=80.5
COc1ccc(NP(=O)(Nc2ccc(OC)cc2)Oc2ccccc2)cc1	n	n	n	n	n	n	x	x	x	x	x	x
